The source of these data is the supplement of paper PMC6522484.

Test [1] has as its system DLD1. The test can be described thus: cell viability (CellTiter-Glo) relative to plate median (fraction of plate median); higher = more viable cells. To be noted: 5 µM; treatment time 24 h; reporter: 7TFP. The method, boiled down: (§1)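 Colorectal cancer cells stably transduced with lentiviral TCF/Wnt firefly luciferase reporters were seeded in 384-well plates and dosed 24 h later with library compounds at a final 5 µM for 24 h. Firefly luciferase or CellTiterGlo luminescence was then read on a Tecan F500 from parallel plates. Signals were normalised per well to the plate median without log transformation, additively in webcellHTS2, and averaged over two independent replicates.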
On the technique in general: Cellular ATP, detected with luciferase, serves as a proxy for viable cell number.

Test [2] deals with HCT116. Described as above. The following applies: 5 µM; treatment time 24 h; reporter: TCF4/Wnt. The method, boiled down:
as §1

Test [3] relates to SW480. The description is as above. To be noted: 5 µM; treatment time 24 h; reporter: 7TFP. In short, it runs like this:
as §1

Test [4] relates to DLD1. The test can be described thus: TCF/Wnt firefly luciferase reporter signal relative to plate median (fraction of plate median); higher = higher Wnt reporter signal. To be noted: 5 µM; treatment time 24 h; reporter: 7TFP. In short, it runs like this: as §1
The test system of test [5] is SW480. The test is described as above. The following applies: 5 µM; treatment time 24 h; reporter: 7TFP. In short, it runs like this: as §1

± gives the standard deviation of the averaged measurements.

Consider `Cc1occc(=O)c1O`, for which the cell viability stood at 0.962 ± 0.0099 in test [1], 0.973 ± 0.039 in test [2] and 0.936 ± 0.021 in test [3]. Also, the “TCF/Wnt firefly luciferase reporter signal” value in test [4] amounted to 0.938 ± 0.1; in test [5] it was 0.85 ± 0.042.
The corresponding values for `CC(=O)OCC(=O)[C@@]1(O)[C@H](OC(C)=O)C[C@H]2[C@@H]3CCC4=CC(=O)C=C[C@]4(C)[C@@]3(F)[C@@H](O)C[C@@]21C` are 1.01 ± 0.069, 1.09 ± 0.057, 1.03 ± 0.052, 1.1 ± 0.26 and 0.894 ± 0.069.
The corresponding values for `CC(=O)O[C@@H]1C=C[C@]2(C)C(C[C@@H](OC(C)=O)[C@]3(C)C4=CC(=O)O[C@H](c5ccoc5)[C@@]4(C)CCC23)C1(C)C` (stereo not given in full) are 1.06 ± 0.035, 1.08 ± 0.042, 1.03 ± 0.014, 1.09 ± 0.021 and 1.12 ± 0.078.
`O=c1c(O)c(-c2ccc(O)c(O)c2)oc2cc(O)cc(O)c12`: the cell viability in test [1] was found to be 0.9445 ± 0.00071; in test [2], 0.9265 ± 0.0021; in test [3], 1 ± 0.036. Further, the entries for the “TCF/Wnt firefly luciferase reporter signal” value in test [4] and in test [5] were 0.936 ± 0.062 and 0.983 ± 0.067, respectively.
As to `Cc1cc(O)c(C=O)c2c1C(=O)Oc1c(COC(=O)/C=C/C(=O)O)c(O)c(C(=O)O)c(C)c1O2`, the cell viability came out at 0.992 ± 0.026 in test [1], 1.05 ± 0.021 in test [2] and 0.966 ± 0.011 in test [3]. For the same molecule, the “TCF/Wnt firefly luciferase reporter signal” value in test [4] amounted to 0.933 ± 0.12; in test [5] it was 0.939 ± 0.12.
In the case of `COc1ccc2c(C)cc(=O)oc2c1`, the cell viability in test [1] was 0.974 ± 0.027; in test [2] it was 0.962 ± 0.022; in test [3] it was 0.939 ± 0.0071. The “TCF/Wnt firefly luciferase reporter signal” value in test [4] came out at 0.803 ± 0.14; in test [5], 0.869 ± 0.099.
On to `CCOC(=O)C1=C[C@]2(CC)CCCN3CCc4c(n1c1ccccc41)[C@@H]32`, for which the results for the cell viability in test [1], in test [2] and in test [3] were 0.916 ± 0.016, 1.01 ± 0.088 and 0.995 ± 0.0071, respectively. Further, the “TCF/Wnt firefly luciferase reporter signal” value in test [4] amounted to 1.02 ± 0.067; in test [5], 0.782 ± 0.079.
The corresponding values for `C=CCc1ccccc1OCC(O)CNC(C)C` (stereo not given) are 1.03 ± 0.055, 1.04 ± 0.035, 0.961 ± 0.035, 1.1 ± 0.27 and 0.852 ± 0.077.
The corresponding values for `COc1cc2c(cc1OC)C1(O)C(=O)c3ccc(O)c(C(=O)O)c3OC1CO2` (stereo not given) are 1.05 ± 0.035, 1.04 ± 0.059, 1.08 ± 0.014, 0.9145 ± 0.005 and 0.984 ± 0.14.
The corresponding values for `CCCCCCCCCCCC1=C(O)C(=O)C=C(O)C1=O` are 1.01 ± 0.06, 1.12 ± 0.071, 0.9665 ± 0.00071, 1.1 ± 0.028 and 1.075 ± 0.0071.
As for `COc1cc(-c2coc3cc(O[C@@H]4O[C@H](CO)[C@@H](O)[C@H](O)[C@H]4O)c(OC)c(O)c3c2=O)cc(O)c1OC`, the cell viability stood at 1.1 ± 0.057 in test [1], 1.12 ± 0.078 in test [2] and 1.09 ± 0.014 in test [3]. Further, the results for the “TCF/Wnt firefly luciferase reporter signal” value in test [4] and in test [5] were 1.01 ± 0.15 and 0.885 ± 0.023, respectively.
Take `O=c1c(O)c(-c2ccccc2)oc2cccc(O)c12`: the values for the cell viability in test [1], in test [2] and in test [3] were 1.03 ± 0.014, 1.02 ± 0.044 and 1.01 ± 0.045, respectively. For the same molecule, the “TCF/Wnt firefly luciferase reporter signal” value came out at 1.07 in test [4] and 0.969 ± 0.021 in test [5].
For `CC(=O)O[C@H]1C[C@@H](OC(C)=O)C(C)(C)C2CC(=O)[C@]3(C)C(CC[C@@]4(C)[C@H](c5ccoc5)OC(=O)[C@H]5O[C@]543)[C@]21C` (stereo not given in full) the same measures were 0.983 ± 0.0099, 0.998 ± 0.046, 1.02 ± 0.076, 1.06 ± 0.11 and 1.03 ± 0.028.
For `C[C@@H]1CC[C@H]2C(C(=O)O)=C[C@@H]3[C@@H](O)C(C)(C)C[C@@]132` [Pentalenic acid] the same measures were 0.966 ± 0.019, 0.941 ± 0.016, 1.02 ± 0.042, 0.794 ± 0.13 and 0.98 ± 0.16.
For `Cc1ccsc1/C=C/C1=NCCCN1C` the same measures were 0.843 ± 0.058, 0.864 ± 0.044, 0.9765 ± 0.00071, 1.04 ± 0.021 and 1 ± 0.083.
